# Experimental data reported in PubChem BioAssay AID588683 (Broad Institute, 2011).
# Entries with a potency or affinity are not part of this list. Values without a mark were called inactive. No rule for the calls is given here.
# Target: Kelch-like ECH-associated protein 1 (Homo sapiens) + Nuclear factor erythroid 2-related factor 2 (Homo sapiens) (UniProt Q14145+Q16236)
# Assay: Keap1-Nrf2 protein-protein interaction inhibitors, dose response, biochemical, fluorescence polarization, cherry-picked samples (AID 588683);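 also: Kelch domain of Keap1 binding a fluorescein-labelled 9mer Nrf2 peptide; more negative means stronger inhibition of peptide binding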
# Details: Keap1/Nrf2 peptide fluorescence polarization, plate reader; series mostly up to 26 µM; activity change, negative = inhibition: at the top concentration
# Kelch-like ECH-associated protein 1 (Homo sapiens) + Nuclear factor erythroid 2-related factor 2 (Homo sapiens), sequence (Q14145 whole entry, looked up, the tested form may be a part): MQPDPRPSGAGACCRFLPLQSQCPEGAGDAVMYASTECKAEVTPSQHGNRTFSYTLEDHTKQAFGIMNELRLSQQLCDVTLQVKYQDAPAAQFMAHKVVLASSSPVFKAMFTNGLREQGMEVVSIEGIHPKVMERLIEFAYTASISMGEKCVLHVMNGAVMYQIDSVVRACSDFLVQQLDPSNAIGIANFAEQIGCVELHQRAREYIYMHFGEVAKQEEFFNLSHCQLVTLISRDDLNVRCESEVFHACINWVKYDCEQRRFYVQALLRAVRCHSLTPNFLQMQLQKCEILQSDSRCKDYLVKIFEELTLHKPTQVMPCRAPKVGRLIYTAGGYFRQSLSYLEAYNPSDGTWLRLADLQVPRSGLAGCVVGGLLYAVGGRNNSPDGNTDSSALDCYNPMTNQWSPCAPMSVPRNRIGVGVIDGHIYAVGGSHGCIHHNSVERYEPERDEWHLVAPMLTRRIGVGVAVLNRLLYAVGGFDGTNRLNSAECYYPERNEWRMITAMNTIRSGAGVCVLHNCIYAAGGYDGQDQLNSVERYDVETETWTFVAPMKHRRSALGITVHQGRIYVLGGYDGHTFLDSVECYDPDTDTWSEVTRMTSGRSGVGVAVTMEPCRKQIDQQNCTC
# Kelch-like ECH-associated protein 1 (Homo sapiens) + Nuclear factor erythroid 2-related factor 2 (Homo sapiens), sequence (Q16236 whole entry, looked up, the tested form may be a part): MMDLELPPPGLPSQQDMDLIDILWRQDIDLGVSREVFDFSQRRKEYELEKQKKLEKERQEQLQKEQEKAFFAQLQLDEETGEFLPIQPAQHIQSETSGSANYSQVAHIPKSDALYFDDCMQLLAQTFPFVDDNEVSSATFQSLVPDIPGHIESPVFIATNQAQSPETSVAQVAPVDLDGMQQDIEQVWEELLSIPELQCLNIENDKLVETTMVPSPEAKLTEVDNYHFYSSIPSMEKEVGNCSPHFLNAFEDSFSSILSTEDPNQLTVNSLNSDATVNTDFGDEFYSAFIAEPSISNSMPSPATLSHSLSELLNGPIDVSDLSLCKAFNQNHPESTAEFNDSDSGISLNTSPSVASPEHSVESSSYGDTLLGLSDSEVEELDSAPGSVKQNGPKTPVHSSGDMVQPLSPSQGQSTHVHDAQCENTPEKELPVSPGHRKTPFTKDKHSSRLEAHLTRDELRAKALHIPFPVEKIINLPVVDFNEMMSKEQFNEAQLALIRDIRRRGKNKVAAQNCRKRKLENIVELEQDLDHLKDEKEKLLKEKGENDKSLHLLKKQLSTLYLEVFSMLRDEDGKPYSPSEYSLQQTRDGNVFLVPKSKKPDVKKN
row,Structure (SMILES),"activity change, negative = inhibition [%]"
1,CN1/C(=C\C=C2C(=O)NC(=O)NC2=O)C(C)(C)c2ccccc21,211
2,CC1(O)CCN2C(=O)CCc3cccc1c32 (stereo unspecified),34.6
3,O=C(O)c1cccc2c1NC(C(=O)O)C1CC(Sc3ccccc3[N+](=O)[O-])C(Cl)C21 (stereo unspecified),-8.32
4,CN1CC=C2C(C#N)=C(N)C(C#N)(C#N)C(c3ccncc3)C2C1 (stereo unspecified),-17.4
5,CCOC(=O)c1c(/N=C/c2c(O)n(-c3cccc(C)c3)c(=O)[nH]c2=O)sc2c1CCCC2,15.4
6,Cc1cc(C=C2C(=O)NC(=O)NC2=O)c(C)n1-c1cccnc1,-6.36
7,COCCNC(=O)Cn1cc(/C=C2\C(=O)NC(=O)N(c3cccc(C)c3C)C2=O)c2ccccc21,5.42
8,COc1ccc(-n2c(CNCCc3ccc(C)cc3)nc3ccccc3c2=O)cc1,-0.955
9,CCCCc1ccc(C(=O)O)nc1,1.5
10,CCn1cc(C=C2C(=O)NC(=O)NC2=O)c2ccccc21,32
11,Cn1cc(/C=C2\C(=O)NC(=O)N(c3ccccc3)C2=O)c2ccccc21,-8.02
